Screening results (PubChem BioAssay)
This is a sample that favours compounds with a hit; in the whole collection about 4.9% have one here.
Platelet DG rel = platelet dense granule release activity; inhibition, %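 (compounds screened at 7.5 µM in platelet-rich plasma)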; 300,000 tested, 0.22% active; human platelet-rich plasma, SFLLRN dense granule ATP release, luminescence; AID 1663;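 active = mean replicate score, as percent of positive control, at or above 50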
MPTP inh = blocks calcium-induced mitochondrial swelling. isolated mouse mitochondria, Ca2+ swelling absorbance, 30 min. inhibition, % at 10 µM. 360,000 tested, 1.4% active. AID 602449;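 active = inhibition of 50% or more, scaled per plate between neutral and stimulator controls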
dFosB act = activators of mouse delta FosB homodimer. P13346. purified delta FosB, TAMRA-CDK5 oligo fluorescence polarization; percent of positive-control signal above neutral wells. activation, % at 25 µM. 340,000 tested, 0.99% active. AID 493131;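 active = mean activation above about 17%, with every replicate also reaching it, limit read from the data, passing the limit was not always enough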
Target sequence (P13346 whole entry, looked up): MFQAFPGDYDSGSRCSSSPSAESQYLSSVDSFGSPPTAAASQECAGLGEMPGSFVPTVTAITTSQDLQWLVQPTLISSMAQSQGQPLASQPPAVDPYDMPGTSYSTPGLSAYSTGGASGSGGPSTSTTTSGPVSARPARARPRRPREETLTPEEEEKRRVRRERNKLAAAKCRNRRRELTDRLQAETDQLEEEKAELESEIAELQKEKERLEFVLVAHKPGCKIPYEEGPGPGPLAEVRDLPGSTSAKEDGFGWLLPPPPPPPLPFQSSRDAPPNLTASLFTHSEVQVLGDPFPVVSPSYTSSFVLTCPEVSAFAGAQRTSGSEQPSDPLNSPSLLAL
HSF1 inh = HSF1 inhibition. NIH3T3-HGL HSE-luciferase, MG132-induced, luminescence 8 h; stronger effect = lower value. activity change, negative = inhibition, % at 7.5 µM (by protocol). 300,000 tested, 0.77% active. AID 2098;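 active = more than half of replicate wells show activity change below -50%, luminescence cut by over half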;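 note: luciferase reports HSF-1 transcriptional activity via heat shock element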
HSP90 inh = blocks HSP90-mediated luciferase refolding in reticulocyte lysate; Rabbit reticulocyte lysate, luciferase refolding luminescence, 3 h; inhibition, % at 5.6 µM; AID 1789; 290,000 tested, 0.91% active;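 active = inhibition above the screen-wide mean plus 3 SD, computed separately per campaign, cut at about 16% in these data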;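 note: inhibitors lower the luminescence because luciferase stays unfolded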
HSF-1 act = increases HSF-1 driven luciferase reporter signal | NIH3T3-HGL HSF-1 luciferase reporter, MG132, 8 h; 100% = twice DMSO control signal | 300,000 tested, 1.7% active | activation, % at 9 µM | AID 504408;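 active = mean replicate activation of at least 50% with a set share of replicates each reaching 50%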
MPTP counter = Rhodamine 123 counter-screen of mitochondrial pore hits. inhibition, % at 10 µM. shares compounds with MPTP inh. 5,000 tested, 78% active. isolated mitochondria, membrane potential, Rhodamine 123 fluorescence; in the data active = inhibition above about 22%
Hits are given with their value; - = inactive; ? = inconclusive; . = not tested or not shown.

SMILES	Platelet DG rel	MPTP inh	dFosB act	HSF1 inh	HSP90 inh	HSF-1 act	MPTP counter
Cc1nc2cc(C)c(C)cc2s1	-	-	-	-	-	-	.
Cc1ccc(NC(=O)COc2cccc(/C=C3\SC(=S)N(CCC(=O)O)C3=O)c2)cc1Cl	-	50.9	-	-	-	-	26.0
Cc1ccc(S(=O)(=O)N/N=C/c2ccc(OS(=O)(=O)c3ccc(C)c([N+](=O)[O-])c3)cc2)cc1	-	-	-	-	-	-	.
CCOc1ccccc1OCCCCCc1c(C)n[nH]c1C	-	81	-	-	-	-	47
O=C(Nc1ccc(F)cc1)C(Sc1nc2ccccc2[nH]1)c1ccccc1 (stereo unspecified)	-	97	?	-	-	-	87
CC(C)(C)n1nc2c(c1NC(=O)Cc1ccc([N+](=O)[O-])cc1)CS(=O)(=O)C2	-	-	-	-	-	-	.
COc1ccc(C(=O)Nc2cccc(-c3ccc4nncn4n3)c2)cc1	-	-	-	-	-	-	.
COc1ccc(CN(C)CCCn2cnc3c(OC)ncnc32)cc1OC	.	-	.	.	.	.	.
O=C(NCC1CCCCC1)c1cc2ccccc2cc1O	-	59	-	-	-	-	81
CC(C)Oc1ccc(CC(=O)NNC(=S)Nc2ccccc2)cc1	-	-	-	-	-	-	.
CCN(c1cccc(C)c1)S(=O)(=O)c1cc(CN2C(=O)c3cccnc3C2=O)ccc1OC	-	-	-	-	-	-	.
COc1ccc(-c2nc(-c3cccnc3)no2)cc1	-	-	-	-	-	-	.
O=C(Nc1ccncc1)Nc1ccc(Cl)cc1Cl	-	51	-	-	-	-	104
CN(Cc1ccc(OC(F)F)cc1)C(=O)c1cccc(S(=O)(=O)N2CCN(Cc3ccccc3)CC2)c1	.	58	-	.	.	.	99
CC(C)n1nnnc1C1c2ccccc2C(=O)N1CCCN1CCOCC1 (stereo unspecified)	.	-	.	.	.	.	.
Cc1cccc(NC(=O)CN2C(=O)S/C(=C\c3ccc(O)c([N+](=O)[O-])c3)C2=O)c1	-	-	-	-	-	-	.
CCN1/C(=C/c2ccc3cc(C)ccc3[n+]2CC)Sc2ccccc21	-	105	52	-	-	-	96
Cc1ccc(/C=C2\SC(=S)N(CCC(=O)NNC(=O)c3cccnc3)C2=O)cc1	-	65.0	-	-	-	-	58.6
CC(=O)Cc1nsc(NC(=O)c2ccc(-c3ccc(Cl)cc3Cl)o2)n1	-	54	-	-	-	-	38
CCc1ccc(C2C(C#N)=C(N)SC(N)=C2C#N)s1	-	77	-	-	-	-	56
COc1cc(NC(=O)CSc2ncnc3c2cnn3Cc2ccccc2)cc(OC)c1	-	54	-	-	-	-	28
CCN(CC)C(=O)c1ccc(S(=O)(=O)N2CCC(c3nc4ccccc4s3)CC2)cc1	-	89	-	-	-	-	94
COc1ccc(C(=O)C2CCCN(Cc3cccn3-c3ccc(Cl)cn3)C2)c(OC)c1 (stereo unspecified)	-	76	-	.	-	.	99
CCC(C)c1ccc(C(C)NC(=S)NC2CCCCC2)cc1 (stereo unspecified)	-	59.4	-	-	-	-	103.4
O=C(O)/C=C\C(=O)Nc1ccccc1C#Cc1ccccc1	-	-	-	-	-	-	.
SMILES	Platelet DG rel	MPTP inh	dFosB act	HSF1 inh	HSP90 inh	HSF-1 act	MPTP counter
O=S(=O)(Cc1ccc(Cl)cc1)c1ccccc1-c1nnc(-c2ccc(Cl)cc2)o1	-	-	-	-	-	-	.
Oc1cccc(Nc2nc(-c3ccccc3Cl)nc3ccccc23)c1	-	-	-	-	-	-	.
COc1ccc(-c2cn3c(C)c(C(=O)Nc4cccc(NC(C)=O)c4)sc3n2)cc1	-	79.7	-	-	-	-	23.5
C#CCNC(=O)C[C@@H]1C[C@@]2(C(=O)OC)CC(C)(C)CC=C2N(Cc2ccccc2)C1=O	.	-	.	.	.	.	.
Cc1cccc(/C=C\c2nc3ccccc3c(=O)[nH]2)c1	-	-	-	-	-	-	.
Cc1ccc(NC(=O)CSc2nn(-c3ccc(Cl)cc3)c(=S)s2)cc1S(=O)(=O)N(C)C	-	86	-	-	-	-	81
Cc1ccc(Oc2ccc(OCC(=O)Nc3ccncc3)cc2)cc1	.	108.0	.	.	.	.	103.3
NC(=O)CC(NC(=O)Cc1ccc(Cl)cc1)c1ccc(NCCOc2ccccc2)c([N+](=O)[O-])c1 (stereo unspecified)	-	-	-	-	-	-	.
CN(Cc1cccc2cnccc12)C(=O)c1cc(COc2ccc(F)cc2F)on1	-	-	-	-	-	?	.
CCOC(=O)c1c(S(=O)(=O)NCC(=O)Nc2cc(C)ccc2OC)c(C)n(C)c1C	-	-	-	-	-	-	.
CCOCCCNC(=O)C(c1ccc(OC)cc1)N(Cc1cccs1)C(=O)c1ccccc1O (stereo unspecified)	-	-	-	-	-	-	.
